# Source: PubChem BioAssay
# TbPYK inhibitor: blocks Trypanosoma brucei pyruvate kinase. 410,000 tested, 0.12% active. Potency, µM (top dose mostly 76.8 µM), inactives show at the highest dose activity, negative = inhibition, usual class: inhibitors. TbPYK enzyme, Kinase-Glo Plus ATP luminescence, 45 min; also: potency is read from the fitted curve at half-maximal effect; nearly all actives have a fitted effect of over 50% in size
#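 Screened from lowest to highest concentration, compounds were pinned into TbPYK/substrate mixtures, and ADP (130 uM final) was added. Plates sat at room temperature for 45 min prior to Kinase-Glo Plus detection by luminescence.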
# RE007 growth inh: less growth of the S. pombe RE007 Vpr strain | S. pombe RE007 Vpr strain, BacTiter-Glo ATP luminescence, 24 h | Potency, µM (titrated, usually from 92.2 µM), for inactives: at the top dose activity change, negative = less growth, hits mostly inhibitors | 360,000 tested, 0.21% active | AID 651644; active = well fitted falling curve with a large enough effect; inconclusive = small, poorly fitted or top-dose-only effect; inactive = no such curve, though single readings can be large or run the other way; also: potency is read from the fitted curve at half-maximal effect; nearly all actives have a fitted effect of over 50% in size
#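 Fission yeast strain RE007, carrying one chromosomally integrated HIV-1 vpr copy, was seeded at OD 0.01 in PMG+AL medium with 23 nL pinned compound. After 24 h at 30 °C and 99% humidity, viability was read by BacTiter-Glo luminescence.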
# Giardia FBPA inh: blocks Giardia fructose-bisphosphate aldolase activity. purified Giardia FBPA. A8B2U2. 290,000 tested, 0.71% active. Potency, µM (doses to about 59.6 µM), inactives show at the highest dose activity, negative = inhibition, actives largely listed as inhibitors. AID 2451; also: potency is read from the fitted curve at half-maximal effect; nearly all actives have a fitted effect of over 55% in size
# Target sequence (A8B2U2 whole entry, looked up): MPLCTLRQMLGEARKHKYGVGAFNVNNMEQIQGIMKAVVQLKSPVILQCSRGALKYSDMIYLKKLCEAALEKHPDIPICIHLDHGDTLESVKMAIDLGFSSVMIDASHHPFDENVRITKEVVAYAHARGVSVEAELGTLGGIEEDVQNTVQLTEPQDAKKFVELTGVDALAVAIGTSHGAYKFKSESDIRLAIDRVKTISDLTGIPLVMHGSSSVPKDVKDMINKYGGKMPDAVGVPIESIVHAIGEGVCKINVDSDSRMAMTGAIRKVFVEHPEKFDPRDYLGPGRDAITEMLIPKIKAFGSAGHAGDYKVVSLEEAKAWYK
#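 Giardia FBPA (40 nM reagent) was preincubated 10 min at RT with compound (up to 57.5 uM final), then substrate plus GAPDH/TPI/NAD/arsenate coupling system with diaphorase/resazurin was added; resorufin fluorescence (525/598 nm) was read after 20 min.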
# HCMV inh: inhibitors of human cytomegalovirus | HFF cells, HCMV-luciferase reporter, 72 h; active compounds read low | activity change, negative = inhibition, % at 57.5 µM | 410,000 tested, 4.5% active | AID 1259415; in the data active = activity change below about -60%; inconclusive = no clear call, values can overlap the other calls; inactive = above about -39%
#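 Human foreskin fibroblasts infected with luciferase-reporter HCMV at MOI 1 PFU/cell, compounds at two doses. Luciferase measured 72 h post infection; normalized to buffer-only basal and Salinomycin (10uM) controls.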
# Sm TGR inh: S. mansoni TGR enzyme inhibition. Potency, µM (series often up to 114 µM), inactives show at the top dose activity change, negative = inhibition, hits mostly inhibitors. Q962Y6. purified TGR, DTNB reduction, TNB absorbance 405 nm. 360,000 tested, 3% active; also: potency is read from the fitted curve at half-maximal effect; nearly all actives have a fitted effect of over 60% in size
#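 TGR 20 nM + NADPH 100 uM (dispensed conc.), cpd preinc 15 min RT; start with NADPH (500 uM addition) then DTNB (15 mM addition). Kinetic TNB absorbance, 405 nm filter. Four-parameter Hill fit across titration.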
# FMDV antiviral: foot and mouth disease virus antiviral activity | Potency, µM (highest dose often 57.9 µM), for inactives: at the highest dose activity change, negative = inhibition, actives largely listed as inhibitors | FMDV antiviral cell-based qHTS | 410,000 tested, 1.2% active; calls by dose curve; tested in HEK293T cells; also: read-out not given here; potency is read from the fitted curve at half-maximal effect; nearly all actives have a fitted effect of over 45% in size
# * = called active by the depositor; ? = inconclusive; · = no result given; [ ] = dose if it differs, or a comment. Rows were chosen to be rich in hits. Some 7.7% of all compounds tested hit in one or more screens of this group. Unless noted, calls follow the shape of the dose curve; as a rule, active = well fitted curve in the direction sought with a large enough effect; inconclusive = small, poorly fitted or top-dose-only effect, or another doubt; inactive = no such curve, though single readings can be large; an effect the other way counts as inactive or inconclusive. % is scaled to controls: 0 for no effect and ±100 for the full control effect.
SMILES,TbPYK inhibitor,RE007 growth inh,Giardia FBPA inh,HCMV inh,Sm TGR inh,FMDV antiviral
Cc1cccc(N2C(=O)C(Cl)=C(Nc3c(C)n(C)n(-c4ccccc4)c3=O)C2=O)c1C,-8.4%,-1.3%,-25.7%,?,8.91µM*,·
COc1ccc(/C=N/Nc2nnc(C)n2N)cc1OC,0.9%,-22.5%,22.3µM*,-60.9*,-4.3%,5.3%
CC(=O)Oc1ccc2c(c1OC(C)=O)OCC1(O)Cc3c(cc(OC(C)=O)c(OC(C)=O)c3OC(C)=O)C21 (stereo unspecified),·,·,-2.2%,·,·,-5.0%
Clc1cccc(CNc2cc(-c3ccccc3)nc3nncn23)c1,-1.8%,·,·,-61.7*,-0.7%,?
CCCC(=O)NC(c1ccc(Cl)cc1Cl)c1ccc2cccnc2c1O (stereo unspecified),-5.7%,0.9%,?,-105.0*,3.4%,-11.6%
CCn1cc(C(=O)NCc2ccc(F)cc2)c(=O)c2cc(S(=O)(=O)N(C)C)ccc21,-3.3%,·,·,-1.2,-2.1%,-3.0%
Cc1cc(C)c(CN2CCN(C(=O)Cn3cnc(C(=O)Nc4ccc(C)c(C)c4)n3)CC2)c(C)c1,-4.7%,0.1%,·,-101.7*,·,?
C=CCN1CCc2nc(N)sc2CC1,0.0%,-22.0%[18.4 µM],-12.0%,-12.0,-11.2%,-17.4%
CN(CC(=O)Nc1c(Cl)cccc1Cl)C(=O)Cc1ccsc1,-2.1%,1.5%,·,0.4,·,-8.5%
Brc1ccc(C2Nc3cccc4cccc(c34)N2)s1,-10.5%,-10.3%,?,-39.6,20µM*,0.2%
COc1ccccc1C(=O)Nc1ccnn1C1CCN(C(=O)c2cnsn2)CC1,-0.5%,-5.3%,·,-102.6*,0.0%,40.2%
COc1ccccc1-c1nnc(C2CCN(C(=O)c3cccc(C)c3)CC2)o1,-6.7%,·,·,-64.6*,-1.4%,10.5%
Cc1cc(C(=O)N2CCOCC2)c(C)o1,-1.0%,10.2%,1.3%,-98.8*,·,-8.3%
COc1ccc(NC(=O)c2ccco2)cc1NC(=O)c1ccco1,0.6%,1.8%,4.6%,16.1,-19.8%,-15.3%
COc1ccc2ccccc2c1CN1CCc2nnc(CNC(=O)c3cccc(F)c3)n2CC1,·,·,·,·,·,-5.5%
CCOC(=O)c1ccc(NC(=O)c2c(N3CCCC3=O)c3cc(OC)ccc3n2C)cc1,9.1%,·,·,2.2,1.4%,-11.9%
Cc1c(NC(=O)Nc2ccc(Br)cc2F)sc2nc3n(c(=O)c12)CCC(C)CC3 (stereo unspecified),0.0%,·,·,3.7,-1.4%,-22.4%
COC(=O)CC(=O)CSc1nc2cc(C(=O)NCC(C)C)ccc2c(=O)n1CCc1ccccc1,-0.5%,·,·,-93.6*,16.6%,-18.5%
CCC(=O)N(Cc1cc2ccc(C)cc2[nH]c1=O)c1ccccc1OC,0.8%,0.6%,16.1%,26.7,89.1µM*,-17.9%
Cc1ccccc1CNC(=O)C(=O)NCC(c1ccco1)S(=O)(=O)c1cccs1 (stereo unspecified),-4.9%,·,·,-22.2,?,14.9%
COc1ccc(CCn2c(C)cc(C(=O)CCl)c2C)cc1OC,-2.6%,2.0%,-4.7%,-100.2*,11.2µM*,20µM*
COc1cc(NC(=O)Cc2ccccc2)ccc1NC(=O)c1ccco1,-3.5%,7.2%,-4.2%,-8.7,-5.3%,69.4%
CCOc1ccc(C(=O)Nc2ccccc2C(=O)OCc2cc(=O)n3nc(C4CC4)sc3n2)cc1,3.0%,·,·,15.2,-5.1%,1.0%
C=CCN1[C@H](C)[C@H](c2ccccc2)Oc2cc(Br)ccc2S1(=O)=O,·,·,·,-32.2,·,·
O=C(CSc1nc2c([nH]c3ccccc32)c(=O)n1-c1ccc(Cl)cc1)NC1CCCCC1,0.6%,·,·,-14.5,0.6%,-18.9%
CC1(c2nnc(Cc3ccccc3)o2)CC(c2cccc([N+](=O)[O-])c2)=NO1 (stereo unspecified),3.2%,-3.4%,·,-4.4,44.7µM*,-7.7%
